KKLEB cytotox – cytotoxicity in KKLEB CF airway cells, primary screen, cytotoxicity control for CF NF-kB inhibitor project, cell-based, uHTS, fluorescence assay plates. AID 602141, 2011. KKLEB CF airway cells viability, ATPlite luminescence, overnight; stronger effect = lower value; cells stimulated with P. aeruginosa culture filtrate. activity change (cytotoxicity), % at 5 µM. hit rate 0.36% among 360,000;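 active = corrected activity change at or below -50% at 5 µM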
TROY signal inh – inhibitors of TROY-driven NF-kB signaling, primary screen, Q293 LMP1-TROYcd cells, NF-kB luciferase, uHTS | Q293 LMP1-TROYcd NF-kB luciferase reporter, 4 h | hit rate 0.98% among 360,000 | inhibition, % at 10 µM;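 active = compounds whose plate-normalised and pattern-corrected inhibition of the luciferase reporter signal at the single screening dose is 50% or more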
CF NFkB inh – inhibitors of PAF-induced NF-kB signaling, primary screen, cell-based, GFP fluorescence, uHTS. hit rate 0.86% among 360,000. inhibition, % at 5 µM. KKLEB NF-kB-GFP reporter, GFP fluorescence overnight. AID 588850, 2011;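 active = at least 50% inhibition at 5 µM, scaled per plate between neutral and stimulator controls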;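 also: PAF is a Pseudomonas aeruginosa culture filtrate used as stimulus; plate controls were PAF-stimulated DMSO wells for no effect and unstimulated DMSO wells for full effect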
TWEAK Fn14 block – inhibitors of TWEAK-Fn14 signaling, primary screen, luciferase reporter cells, uHTS; TWEAK-stimulated Fn14 reporter cells, luciferase luminescence, 8 h; inhibition, % at 10 µM; hit rate 2% among 360,000; in the data active = inhibition above about 50%
HIF-2a inh – HIF-2a reporter inhibitors, primary screen, luminescence, 786-0 RCC cells. 786-0 RCC cells HIF-2a reporter, luciferase luminescence, overnight. inhibition, % at 18.8 µM. hit rate 0.72% among 360,000;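 active = inhibition of the luminescence signal of 40% or more relative to plate controls, in a single-dose primary screen at 18.75 µM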
Peg3 promoter – Peg3 promoter-driven luciferase inhibitors, primary screen, cell-based, HeLa, luciferase luminescence; AID 588405, 2011; inhibition, % at 20 µM; hit rate 1.7% among 360,000; HeLa PEG-Prom luciferase reporter, overnight;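 active = inhibition of at least 50% at 20 µM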
* = called active by the depositor; . = no result shown; ! = repeats disagree. Sampled rows, rich in hits. Any-hit rate of the full collection: about 4%.

SMILES | KKLEB cytotox | TROY signal inh | CF NFkB inh | TWEAK Fn14 block | HIF-2a inh | Peg3 promoter
COC1CCCN(C(=O)c2cccc(OC3CCN(S(C)(=O)=O)CC3)c2)C1 (configuration not stated) | -4 | -13 | 2 | 5 | -17 | -4
CC(C)OC(=O)C1=C(N)N2C(=O)CSC2=C(C(=O)OC(C)C)C1 | -5 | -4 | -2 | 1 | 12 | 52*
COC(=O)C1(Cc2cc(-c3ccc([N+](=O)[O-])cc3)no2)CCN(C(=O)OC(C)(C)C)CC1 | -15 | 16 | -3 | 2 | -15 | -5
Cc1ccc(-c2oc3ncnc(N)c3c2-c2ccc(C)cc2)cc1 | -8 | -12 | 25 | -65 | -10 | 20
CC(C)c1noc2ncc(C(=O)c3cc(Cl)cc(Cl)c3O)cc12 | -7 | 62* | 27 | 10 | 13 | 37
O=[N+]([O-])c1cccc(-c2nc(-c3cccs3)c(-c3cccs3)[nH]2)c1 | -9 | 19 | 9 | 58* | -3 | 13
CCC(C(=O)Nc1ccc(S(=O)(=O)Nc2ncccn2)cc1)c1ccccc1 (configuration not stated) | 1 | 14 | -7 | 86* | 18 | 7
CCc1ccc(C(=O)COC(=O)CNC(=O)C2CCCCC2)cc1 | -6 | 76* | 14 | 66* | -42 | -67
Cc1cc(O)c(C(C)C)cc1NC(=O)Nc1ccc([N+](=O)[O-])cc1 | -6 | -27 | 10 | 4 | -74 | -22
FC(F)(F)c1ccccc1Cc1c(-c2ccc(Cl)cc2)nc2c3ccccc3ccn12 | . | -69 | . | -4 | -43 | .
Clc1ccc(CNc2ncccn2)cc1 | -18 | 13 | 14 | 72* | 16 | -7
O=[N+]([O-])CC(c1ccccc1)c1c[nH]c2ccccc12 (configuration not stated) | 2 | 5 | 8 | 2 | 13 | 33
COc1cccc2sc3ccc(C#CC4(N)CCCCC4)cc3c(=O)c12 | -17 | -58 | -20 | -51 | -194 | -33
COc1ccccc1C1=NNC(=Nc2cccc(S(=O)(=O)N(C)C)c2)SC1 | -2 | 16 | -21 | 50* | 3 | 7
CNc1ccc(Br)cc(C(=O)/C=C/c2cccc(Cl)c2Cl)c1=O | -20 | 7 | 46 | 38 | 13 | 106*
COc1ccc(NS(=O)(=O)c2cc(NC(=O)Cc3cccs3)ccc2C)cc1 | 2 | 82* | 9 | 94* | 11 | 9
Cc1ccc(NC(=O)c2ccc([N+](=O)[O-])o2)cc1C | -63* | -30 | 82* | 11 | -17 | 97*
O=C(CCC1CCCCC1)Nc1nncs1 | -1 | 15 | 26 | -21 | 2 | -13
O=C(NCC(=O)N1CCN(S(=O)(=O)c2c(F)cccc2F)CC1)c1ccccc1F | 15 | -10 | -18 | 13 | -1 | -13
CN1CCN(c2ccccc2NC(=O)c2ccc(N3CCCC3)c([N+](=O)[O-])c2)CC1 | 6 | -6 | -5 | -14 | -11 | 24
COc1cc2nc(N3CCN(C(=O)c4ccco4)CC3)nc(N)c2cc1OC | 2 | -12 | -21 | -32 | -2 | 56*
Cc1cc(C2=NNC(=NC3CCCCC3)SC2)c(C)n1-c1c(C)n(C)n(-c2ccccc2)c1=O | 7 | 4 | -15 | -13 | 7 | 1
COc1ccc(C(=O)Nc2nnc(SCC(=O)NC3CC3)s2)cc1 | -2 | 7 | 9 | 54* | -36 | -42
COc1ccc(-n2ncc3c(SCC(=O)OC(C)C)ncnc32)cc1 | 12 | -1 | -12 | 7 | 3 | -12
CCCCNS(=O)(=O)c1ccc(NC(=O)C(Sc2ccccc2)c2ccccc2)cc1 (configuration not stated) | 5 | 43 | 1 | 63* | 9 | 59*
SMILES | KKLEB cytotox | TROY signal inh | CF NFkB inh | TWEAK Fn14 block | HIF-2a inh | Peg3 promoter
COC(=O)c1ccc(C(=O)OC)c(NC(=O)CN(c2ccc3c(c2)OCO3)S(C)(=O)=O)c1 | 0 | 57* | -18 | 23 | -1 | 7
CCCC(=O)Nc1ccc(C(=O)O)cc1NC(=O)CCC | -8 | -14 | 4 | 103* | 2 | 14
Cc1ccc(C(C(=O)NCc2ccccc2)N(Cc2ccco2)C(=O)c2snc(C(N)=O)c2N)o1 (configuration not stated) | -6 | -17 | 22 | 12 | 16 | 52*
CN(C)CCNc1ncnc2oc(-c3ccccc3)c(-c3ccccc3)c12 | -21 | -47 | 27 | -54 | 4 | 71*
O=C1/C(=C/c2ccc(F)cc2)SC(=S)N1CC(=O)N1CCCCC1c1cccnc1 (configuration not stated) | -6 | 16 | 17 | -19 | 34 | 103*
COc1cccc(NC(=O)c2ccc(-c3ccc([N+](=O)[O-])cc3)o2)c1 | 3 | -65 | -22 | -9 | -210 | -119
COc1cnn(-c2cccc(C)c2)c(=O)c1Cl | 10 | 3 | -5 | 19 | -25 | -3
Cc1cccc2cc(C#N)c(NCCCNS(=O)(=O)c3ccc(Cl)cc3)nc12 | 2 | 15 | -2 | 18 | -1 | 25
C#CCOCCOCCOCCNc1nc(N2CCN(C(=O)CCCCCCCCCCNC(=O)[C@H](CCC(=O)O)n3cc(CCCCCN)nn3)CC2)nc(N2CCN(C(=O)CCCCCCCCCCNC(=O)[C@@H]([C@H](C)O)n3cc(C)nn3)CC2)n1 | 28 | -15 | -3 | -23 | 6 | -14
Cc1nc(N)nc(N)c1-c1ccc(Cl)c(Cl)c1 | -10 | 4 | 10 | 12 | 22 | 23
CC(C)(C)c1nn(-c2ccccc2)c2[nH]c(=O)c(CNc3ccc4c(c3)OCCO4)cc12 | 16 | 82* | 57* | 96* | -28 | -19
CN(C)S(=O)(=O)N1CCC(Oc2cccc(C(=O)NC3CCCCC3)c2)CC1 | -11 | 8 | 1 | 23 | -23 | 7
CCOc1ccc(NC(=S)Nc2ccc(Br)cc2Cl)cc1 | 1 | 58* | 6 | 18 | -20 | 3
O=C(CNC(=O)c1cccc(Br)c1)N/N=C/c1cccs1 | 3 | 3 | -24 | -12 | -5 | 3
CCOC(=O)c1ccc2ncc(C(=O)OCC)c(Nc3ccc(N4CCOCC4)cc3)c2c1 | -4 | 10 | 65* | 53* | 8 | 88*
CCOC(=O)Nc1cc2c(cc1[N+](=O)[O-])-c1ccccc1C2=O | 13 | -58 | 6 | -3 | -120 | -111
CC(=O)Nc1ccc(S(=O)(=O)N(Cc2cccnc2)Cc2cc3ccc(C)cc3[nH]c2=O)cc1 | -1 | -32 | -3 | -2 | -7 | 10
COc1cccc(O)c1CN1CCC(n2nccc2NC(=O)c2ccc3c(c2)OCO3)CC1 | 8 | 3 | -12 | 15 | 3 | 11
Cc1nn(CC(=O)c2ccccc2Cl)c(C)c1[N+](=O)[O-] | -17 | 57* | 16 | 52* | -193 | -216
